According to PubChem BioAssay AID504333 (National Center for Advancing Translational Sciences (NCATS), 2011):
Out of some 360,000 compounds screened, about 16,000 (4.4%) were called active. A call without a number means that no potency is given here. Not shown: some 9% with an inconclusive outcome. The sample holds actives, similar compounds and a random draw of the others, so the mix is not that of the screen. Calls come from the whole dose curve; as a rule, active = well fitted inhibition curve with a large enough effect; inconclusive = small, poorly fitted or top-dose-only effect; inactive = no such curve, though single readings can be large or run the other way.

Biological target: Bromodomain adjacent to zinc finger domain protein 2B (Homo sapiens) (UniProt Q9UIF8)
Sequence (Q9UIF8 whole entry, looked up, the tested form may be a part): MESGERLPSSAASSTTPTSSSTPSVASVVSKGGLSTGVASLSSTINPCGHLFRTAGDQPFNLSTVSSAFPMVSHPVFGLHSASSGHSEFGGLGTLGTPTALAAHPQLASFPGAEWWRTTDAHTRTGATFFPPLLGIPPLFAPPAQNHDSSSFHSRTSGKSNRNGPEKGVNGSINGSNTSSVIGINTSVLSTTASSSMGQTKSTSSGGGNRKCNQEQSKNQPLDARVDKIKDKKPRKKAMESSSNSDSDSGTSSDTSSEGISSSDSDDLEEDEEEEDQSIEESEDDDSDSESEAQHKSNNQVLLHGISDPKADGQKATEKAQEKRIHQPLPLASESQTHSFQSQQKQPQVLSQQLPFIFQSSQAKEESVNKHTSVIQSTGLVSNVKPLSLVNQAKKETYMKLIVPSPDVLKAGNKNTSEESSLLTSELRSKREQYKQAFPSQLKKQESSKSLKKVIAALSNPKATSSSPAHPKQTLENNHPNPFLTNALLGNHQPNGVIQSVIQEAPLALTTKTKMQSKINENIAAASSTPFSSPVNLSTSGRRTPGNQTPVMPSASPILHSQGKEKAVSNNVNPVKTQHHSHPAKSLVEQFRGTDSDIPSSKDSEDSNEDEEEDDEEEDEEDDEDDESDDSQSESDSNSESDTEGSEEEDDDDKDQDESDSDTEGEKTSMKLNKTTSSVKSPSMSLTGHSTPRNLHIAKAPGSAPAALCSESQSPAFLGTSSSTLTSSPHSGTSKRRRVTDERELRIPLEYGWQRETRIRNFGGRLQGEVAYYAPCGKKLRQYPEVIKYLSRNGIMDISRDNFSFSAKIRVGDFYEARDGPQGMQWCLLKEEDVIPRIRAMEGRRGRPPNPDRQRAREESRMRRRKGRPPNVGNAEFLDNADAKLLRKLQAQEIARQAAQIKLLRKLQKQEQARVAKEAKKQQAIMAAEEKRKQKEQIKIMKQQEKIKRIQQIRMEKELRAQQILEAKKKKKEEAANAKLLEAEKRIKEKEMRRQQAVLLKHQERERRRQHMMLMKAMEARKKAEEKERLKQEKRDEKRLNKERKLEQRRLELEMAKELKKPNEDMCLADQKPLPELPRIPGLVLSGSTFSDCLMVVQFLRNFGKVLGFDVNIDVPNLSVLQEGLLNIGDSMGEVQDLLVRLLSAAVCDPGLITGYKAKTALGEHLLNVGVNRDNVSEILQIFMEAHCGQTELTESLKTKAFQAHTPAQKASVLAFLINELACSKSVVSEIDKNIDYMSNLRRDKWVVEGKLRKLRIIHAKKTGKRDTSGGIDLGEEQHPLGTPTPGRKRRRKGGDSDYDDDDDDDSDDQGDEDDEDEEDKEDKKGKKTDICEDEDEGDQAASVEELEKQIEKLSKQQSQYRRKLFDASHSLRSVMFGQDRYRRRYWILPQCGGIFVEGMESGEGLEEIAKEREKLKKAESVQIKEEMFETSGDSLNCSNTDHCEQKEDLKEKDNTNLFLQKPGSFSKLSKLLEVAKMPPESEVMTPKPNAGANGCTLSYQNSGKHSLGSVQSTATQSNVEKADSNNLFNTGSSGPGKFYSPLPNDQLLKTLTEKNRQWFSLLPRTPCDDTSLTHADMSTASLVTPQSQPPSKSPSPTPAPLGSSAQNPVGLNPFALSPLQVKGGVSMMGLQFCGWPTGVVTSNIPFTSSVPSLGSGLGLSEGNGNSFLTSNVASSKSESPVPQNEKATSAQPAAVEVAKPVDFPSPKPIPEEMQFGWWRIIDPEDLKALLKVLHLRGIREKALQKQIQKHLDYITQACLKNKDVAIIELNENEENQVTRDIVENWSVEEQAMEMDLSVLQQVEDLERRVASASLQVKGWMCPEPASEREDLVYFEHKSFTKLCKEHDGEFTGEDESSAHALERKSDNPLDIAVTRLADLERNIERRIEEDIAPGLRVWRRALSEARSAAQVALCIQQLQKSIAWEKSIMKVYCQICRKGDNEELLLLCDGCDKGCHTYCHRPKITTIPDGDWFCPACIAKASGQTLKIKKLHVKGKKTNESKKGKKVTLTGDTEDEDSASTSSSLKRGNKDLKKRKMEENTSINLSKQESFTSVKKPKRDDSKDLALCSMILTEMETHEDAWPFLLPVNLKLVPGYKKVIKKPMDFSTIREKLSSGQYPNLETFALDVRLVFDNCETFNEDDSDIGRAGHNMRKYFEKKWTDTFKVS
Experiment: qHTS Assay for Inhibitors of BAZ2B; note: nearly all actives have a fitted effect of over 60% in size
Settings: AlphaScreen BAZ2B-H3K14Ac peptide displacement; series mostly up to 114 µM
How it was run: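 Inhibition is scored as reduced AlphaScreen emission. The BAZ2B/b-H3(5-23)K14Ac complex (50 nM each) in PBS pH 7.4, 0.01% Tween-20 meets compound (up to 110 uM) for 30 min at RT before bead addition.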
Potency is the fitted concentration of half-maximal effect.

| Structure (SMILES) | Potency |
| --- | --- |
| Cc1cc(C)cc(NS(=O)(=O)c2ccc(-c3cc(C)no3)s2)c1 | inactive |
| COc1ccccc1C1=Nc2cccc3cccc(c23)N1 | 39.8 µM (active) |
| Cc1ccc(Cl)cc1N1CCN(C(=O)c2cnc3c(-c4ccc(F)cc4)c(C)nn3c2C)CC1 | inactive |
| COc1cc(N2CCCC2)c(OC)cc1/C=C(/C#N)c1cccc(Br)c1 | 10 µM (active) |
| CCC(=O)N1CCc2cc(Br)cc(S(=O)(=O)NCc3ccc(Cl)cc3)c21 | inactive |
| COc1ccccc1-n1c(C)nc2cc(C(=O)NCc3ccc4c(c3)OCO4)ccc21 | inactive |
| COc1ccc(OCC(=O)Nc2cccc(C(=O)OCc3cc(=O)n4nc(C)sc4n3)c2)cc1 | inactive |
| CN(C)CCCN(C(=O)c1ccc(S(=O)(=O)N2CCCCCC2)cc1)c1nc2ccc(Br)cc2s1 | 28.2 µM (active) |
| COC(=O)CN1C(=O)C(O)=C(C(C)=O)C1c1ccc([N+](=O)[O-])cc1 (stereo not given) | inactive |
| CCOc1ccc(OCC)c(NC(=O)c2c(C)nn(-c3ccccc3)c2-n2cccc2)c1 | inactive |
| CCc1ccc(Sc2cc(C(=O)NCCCOC(C)C)c3ccccc3n2)cc1 | inactive |
| COc1ccc(Cc2nnc(NC(=O)Cc3cccs3)s2)cc1 | 44.7 µM (active) |
| Cc1ccc(OCC(=O)Nc2ccc(N3CCN(C(=O)c4ccco4)CC3)cc2)c(C)c1 | 31.6 µM (active) |
| Cc1cccc(OCCCC(=O)Nc2sc3c(c2C(N)=O)CCC(C)C3)c1 (stereo not given) | inactive |
| COc1ccccc1CNC(=O)c1ccccc1NC(=O)c1nsc2ccccc12 | inactive |
| COC(=O)CCCC1=CC2=CC(=O)C(C)(OC(=O)c3cccs3)C(=O)C2=CN1CC(C)C (stereo not given) | inactive |
| O=C(NCCCn1ccnc1)c1cc2c(s1)CCCC2 | 56.2 µM (active) |
| CC(=O)N/N=C/c1cc2c(cc1[N+](=O)[O-])OCO2 | inactive |
| CC(C)(C)c1ccc(S(=O)(=O)Nc2ccc(O)c(Sc3nc4ccccc4s3)c2)cc1 | inactive |
| CCc1nc(-c2cc(S(=O)(=O)N3CCN(c4ccc(OC)cc4)CC3)ccc2OC)no1 | inactive |
| COc1ccc(S(=O)(=O)NCc2ccc(C(=O)N(C)Cc3ccco3)cc2)cc1 | inactive |
| COC(=O)[C@H]1[C@H]2C[C@H]3c4[nH]c5ccccc5c4CCN3C[C@@H]2CC[C@@H]1O | inactive |

| Structure (SMILES) | Potency |
| --- | --- |
| CC(=O)Nc1cc(C(=O)NCc2ccc(F)cc2)ccc1Sc1ccc(F)cc1 | inactive |
| COc1ccc(-c2nc(Cn3c(=O)cc(C)c4c(C)nn(-c5ccccc5)c43)c(C)o2)cc1OC | inactive |
| COc1ccc(-c2cc(C(F)(F)F)nc(SCC(=O)N(C)Cc3ccccc3)n2)cc1OC | inactive |
| COc1ccccc1N1CCN(c2ccc(=O)n(CC(=O)NCc3ccc(OC(C)C)cc3)n2)CC1 | inactive |
| Cc1cc(C)cc(Nc2ncnc3onc(-c4ccc(F)cc4)c23)c1 | inactive |
| CCC(=O)Nc1cccc(-c2nc3cc(C)ccc3o2)c1 | inactive |
| COc1ccc(-c2nnc(SCC(=O)NC3CCCCC3)o2)cc1OC | inactive |
| Cc1ccc(NC(=O)CN2C(=O)CC(C)Sc3ccccc32)c(C)c1 (stereo not given) | inactive |
| CCc1nc(SCC(=O)NNC(=O)c2ccc(C)cc2)c2ccccc2n1 | inactive |
| CC1CCC2CCCCC2N1C(=O)c1cc([N+](=O)[O-])cc([N+](=O)[O-])c1 (stereo not given) | 50.1 µM (active) |
| O=C(Cc1ccc(Cl)cc1)NC(=S)Nc1ccccc1O | inactive |
| COc1cccc(C(=O)Nc2ccc(N3CCN(C(=O)c4ccco4)CC3)cc2)c1 | inactive |
| COc1cccc(N2CCN(S(=O)(=O)c3cc(Br)cc4c3N(C(=O)C3CC3)CC4)CC2)c1 | inactive |
| O=S(=O)(NCc1ccco1)c1cnc(Cl)c(Cl)c1 | inactive |
| CC(=O)Nc1ccc(NC(=O)c2cc3sccc3n2Cc2ccc(F)cc2)cc1 | inactive |
| CCOCCCNC(=O)c1ccc2nc(CCc3ccccc3)oc2c1 | inactive |
| CCCc1nc2ccccc2c(=O)n1/N=C/c1ccc(O)c(O)c1 | 56.2 µM (active) |
| COc1ccc(/C=C2/C(=O)N(c3ccccc3)N=C2C)c(OC)c1 | 11.2 µM (active) |
| Cc1cc(NC(=O)CSc2nnc(Nc3ccccc3F)s2)no1 | inactive |
| Nc1ccc(S(=O)(=O)NC(=O)c2ccccc2)cc1 | inactive |
| ON=C1/C(=N\O)CC2(C/C1=N/O)OCCO2 | 22.4 µM (active) |
| CCOC(=O)c1cccc(NC(=O)Cn2cnc3nc4c(cc3c2=O)CCCC4)c1 | inactive |

| Structure (SMILES) | Potency |
| --- | --- |
| CCc1ccc(CNC(=O)C2CCN(c3nn4cc(-c5ccc(F)cc5)nc4s3)CC2)cc1 | inactive |
| CCn1c(=O)cc(OCC(=O)Nc2cc(Cl)c(OC)cc2OC)c2ccccc21 | inactive |
| COc1ccc(Cl)cc1NC(=O)CN(C)CC(=O)Nc1ccc2c(c1)OCO2 | inactive |
| COc1ccc(CNC(=O)C(C)n2nc(C)c3c(C)n(-c4ccccc4)nc3c2=O)c(OC)c1 (stereo not given) | inactive |
| O=C(C1CCC1)N1CCN(c2ccccc2)CC1 | inactive |
| COc1ccc(CNC(=O)CSc2n[nH]c(-c3ccc(F)cc3)n2)cc1 | inactive |
| COc1ccc(OC)c2[nH]c(=O)c(CCNC(=O)C(C)(C)C)cc12 | inactive |
| Cc1cc(C)c2c(-c3ccc(F)cc3)c(C#N)c(=O)n(C)c2n1 | inactive |
| O=S(=O)(c1ccc(Br)cc1)c1nnn2c1nc(N1CCOCC1)c1sccc12 | inactive |
| CCCC1CCC(=NNC(=S)NCCc2ccccc2)CC1 (stereo not given) | 10 µM (active) |
| O=C(N/N=C/c1ccc(Br)o1)c1cncc(Br)c1 | inactive |
| COc1ccc(-c2cc(NCc3ccc(F)cc3)n3cnnc3n2)cc1 | inactive |
| O=C(CC1C(=O)N(c2ccccc2)C(=O)N1CCc1cccs1)Nc1ccc(F)cc1 (stereo not given) | inactive |
| Cc1ccc(CCNC(=O)Cn2c(-c3cccs3)cc3cc(F)ccc32)cc1 | inactive |
| Cc1cc(Cl)ccc1NC(=O)Cc1ccc(NC(=O)N2CCCCc3ccccc32)cc1 | inactive |
| CCN1C(=O)c2ccccc2S(=O)c2ccc(C(=O)NCc3ccc(F)cc3)cc21 (stereo not given) | inactive |
| Cc1ccc(Cl)cc1NC(=O)Cc1ccc(-n2c(C)nc3cccnc32)cc1 | inactive |
| COC(=O)C(=Nc1ccccc1)/C(C(=O)C(=O)N(C)c1ccccc1)=C(\O)c1ccc(Cl)cc1 | 50.1 µM (active) |
| Cc1ccccc1-n1c(=O)c2ccccc2n(Cc2ccc(F)cc2)c1=O | inactive |
| C#CCOc1ccc(C2CC(=O)Nc3c2c(C)nn3-c2nc(C)cc(C)n2)cc1 (stereo not given) | inactive |
| CCOC(=O)c1cc(-c2ccc(OC)c(S(=O)(=O)Nc3ccc(OC)cc3OC)c2)on1 | inactive |
